From PubChem BioAssay AID652054 (National Center for Advancing Translational Sciences (NCATS), 2013) come the findings set out here.

The whole screen tested about 360,000 compounds, of which about 9,100 (2.5%) were called active. About 4% were inconclusive and are not listed. What follows is part of a selection rich in actives, with near analogues and random picks from the rest. Unmarked numbers belong to inactive results. No stated cut-off is given here; in the data, active means max response below about -50%; inconclusive means no clear call, values can overlap the other calls; inactive means above that.
On the % scale 0 is the no-effect control and ±100 the full control effect.

Sequence of D(3) dopamine receptor (Homo sapiens) (P35462 whole entry, looked up): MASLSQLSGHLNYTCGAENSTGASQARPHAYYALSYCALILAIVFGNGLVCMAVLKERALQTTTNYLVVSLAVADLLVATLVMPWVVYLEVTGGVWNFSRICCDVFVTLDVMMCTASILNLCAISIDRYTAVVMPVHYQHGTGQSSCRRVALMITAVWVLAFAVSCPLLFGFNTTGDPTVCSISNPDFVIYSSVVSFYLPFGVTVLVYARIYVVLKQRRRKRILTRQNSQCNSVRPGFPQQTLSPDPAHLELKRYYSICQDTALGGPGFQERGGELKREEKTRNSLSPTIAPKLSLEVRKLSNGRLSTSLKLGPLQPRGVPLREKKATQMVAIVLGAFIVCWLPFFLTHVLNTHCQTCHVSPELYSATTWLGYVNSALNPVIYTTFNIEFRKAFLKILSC

For the assay, the target named is D(3) dopamine receptor (Homo sapiens) (UniProt P35462). The experiment in a line: qHTS of D3 Dopamine Receptor Antagonist: qHTS. As to conditions: D3R cells, DiscoveRx beta-arrestin luminescence, antagonist mode; hits give low values. The method, boiled down:
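Cells plated overnight at 1500 cells/well, then exposed to library compounds with dopamine controls for 90 minutes at 37 degrees C. DiscoveRx reagent added for 30–60 minutes at room temperature; luminescence read, quantitative HTS format.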
Background: qHTS replaces the single test concentration by a dilution series.
As to `CC[C@]1(C(=O)OC)[C@H]2C(=O)N(Cc3ccccc3)C(=O)[C@H]2[C@H]2CN=C(SCc3ccc(Cl)cc3)N21`, the max response, negative = inhibition was -3.9%.
With `OCCC1CN(Cc2ccccc2-c2ccco2)CCN1Cc1ccsc1` (configuration not stated) the figure was -16.3%; with `CC1CN(CCOc2ccccc2[N+](=O)[O-])CC(C)O1` (configuration not stated), -93.5% (active).
As for `Cc1ccc2c(c1)C1CN(C)CCC1N2C(=O)c1ccccc1NS(=O)(=O)c1ccc(F)cc1C` (configuration not stated), the max response, negative = inhibition was -23.3%.
In the case of `FC(F)(F)c1ccccc1Cc1c(-c2ccccc2)nc2c3ccccc3ccn12`, the max response, negative = inhibition was -14.4%.
On to `Cc1ccccc1C#CC1=CC(=O)CC(C)(C)C1`, for which the max response, negative = inhibition was -9.95%.
To `Cc1ccc(CN2CCN(Cc3cn(C)nc3-c3ccccc3)CC2CCO)o1` (configuration not stated) belongs 3.14%.
As to `N#Cc1cccc(NC(=O)CN2CCCCCC2)c1`, the max response, negative = inhibition was -64.8% (active).
With `O=C1[C@H]2[C@@H](c3ccc(Cl)cc3)N3C(=O)N(c4cccc(F)c4)C(=O)[C@@]3(Cc3ccccc3)[C@H]2C(=O)N1C1CCCCC1` the figure was -0.596%.
As for `CC1CC(C)CN(C/C=C/c2ccccc2[N+](=O)[O-])C1` (configuration not stated), the max response, negative = inhibition was -73.4% (active).
Regarding `CCOC(=O)[C@]12CCC=C1N(Cc1ccco1)C(=O)[C@H](CC(=O)NCc1cccc(C(F)(F)F)c1)C2`, the max response, negative = inhibition was -18.6%.
Turning to `COC(=O)CCCCC1=CCC2C(=O)C=C(O)C2C1` (configuration not stated), the max response, negative = inhibition is 0%.
With `CC(=O)Nc1ccc(NC(=O)CCCNC(=O)c2ccc(Cl)cc2)cc1`, the max response, negative = inhibition was -16.5%.
As for `CCOc1ccc(Br)cc1CSC(=N)N`, the max response, negative = inhibition was -4.48%.
Turning to `COc1ccccc1CN1CCN(C(c2ccccc2)c2ccccc2)CC1`, the max response, negative = inhibition was -95.1% (active).
As for `O=C(CSc1nnnn1-c1ccccc1)NCc1ccco1`, the max response, negative = inhibition was -1.61%.
With `COc1ccc(C)cc1N(C(=O)Cn1nnc(-c2ccc(C)o2)n1)C(C(=O)NC1CCCC1)c1ccncc1` (configuration not stated) the figure was -57.8% (active).
For the compound `Cc1ccc(S(=O)(=O)N(CCCN(C)C)Cc2ccc3c(c2)OCO3)cc1`, the max response, negative = inhibition is -51.8% (active).
For `Cc1ccc(S(=O)(=O)N[C@H](CO)C(C)C)cc1`, the max response, negative = inhibition was -14.1%.
Take `COc1ccc(S(=O)(=O)N2CCCC2)c(C)c1C`: the max response, negative = inhibition is -3.98%.
As to `O=C(NCCCN1CCN(c2ccc(F)cc2)CC1)Nc1ccc([N+](=O)[O-])cc1`, the max response, negative = inhibition is -118% (active).
As for `C[C@H]1Cn2cnc(C(=O)N[C@H](C)c3ccccc3)c2C(=O)N1`, the max response, negative = inhibition was -3.02%.
`CN(C)C(=O)c1cccc(-c2cnc3c(NC=O)cc(-c4ccc(F)cc4)cn23)c1`: the max response, negative = inhibition is 95.3%.
On to `CC(=O)c1cccc(-c2cnc3c(NC=O)cc(-c4ccc(N5CCN(C)CC5)cc4)cn23)c1`, for which the max response, negative = inhibition is 13.5%.
Regarding `COC(=O)[C@@]12C[C@@H](CC(=O)NCCCCc3ccccc3)C(=O)N(Cc3ccccc3)C1=CCC(C)(C)C2`, the max response, negative = inhibition is -9.89%.
For `CN(C)CC/C=C1\c2ccccc2CSc2ccccc21`, the max response, negative = inhibition was -54.4% (active).
Regarding `CN(Cc1c(F)cccc1Cl)C(=O)COC(=O)Cn1cnc2ccccc2c1=O`, the max response, negative = inhibition is 16%.
As for `O=C(c1ncn2c1c(=O)[nH]c1ccccc12)N1CCc2ccccc2C1`, the max response, negative = inhibition is 1.07%.
For the compound `COc1ccc(OC)c(NC(=O)CC(Cc2ccccc2OC)C(=O)O)c1` (configuration not stated), the max response, negative = inhibition was 2.31%.
To `CCc1nc2ccc(C(=O)NCCNC(C)=O)cn2c1N(CC)Cc1cccc(Br)c1` belongs 48.8%.
Take `Cc1cc(Cl)ccc1-c1nc(NCCN(C)C)nc2ccsc12`: the max response, negative = inhibition was -28.3%.
On to `O=C(/C=C/[C@H]1O[C@@H](n2ccc(=O)[nH]c2=O)[C@H](O)[C@@H]1O)NCc1ccccn1`, for which the max response, negative = inhibition is 9.97%.
With `CC(Sc1nnc(-c2cccs2)n1C1CC1)C(=O)NCC1CCCO1` (configuration not stated) the figure was 15.9%; with `CCS(=O)(=O)c1ccc(O)c(NC(=O)COc2ccc(Cl)cc2)c1`, 0.528%.
To `Cc1ccc2c(c1)C1CN(C)CCC1N2S(=O)(=O)c1ccc(Oc2ccc([N+](=O)[O-])cc2)cc1` (configuration not stated) belongs -68.7% (active).
As for `CN(C)c1cccc(NC(=O)c2ccc(-c3ccc(F)c(F)c3)c3ccoc23)c1`, the max response, negative = inhibition is -0.987%.
For the compound `CC1=CC(=C(C#N)c2nc3ccccc3s2)C=C(C)N1c1ccc(F)cc1F`, the max response, negative = inhibition was -51.3% (active).
On to `CC(=O)Nc1ccc(CNc2nc(NCCN(C)C)nc3cc(-c4ccccc4)sc23)cc1`, for which the max response, negative = inhibition was -24.6%.
Regarding `COc1cc(C=NC2CCCCC2)ccc1O`, the max response, negative = inhibition was 22%.
To `Cc1ccc(Sc2ccc(NC(=O)c3ccc(F)cc3)cc2C#N)cc1` belongs 0%.
Turning to `Cc1cc(Cl)ccc1C(=O)C1CCCN(C(=O)c2ccc3c(c2)OCO3)C1` (configuration not stated), the max response, negative = inhibition was -7.01%.
With `O=C(NCc1ccco1)C1(c2ccc(Cl)cc2)CCCC1`, the max response, negative = inhibition is -5.37%.
Take `CCCS(=O)(=O)NC(=O)C1(C)CCCN(C(=O)c2cccs2)C1` (configuration not stated): the max response, negative = inhibition was -7.3%.
As for `Cc1cccc(NC(=O)/C=C/c2ccc3c(c2)OCO3)n1`, the max response, negative = inhibition was -14.5%.
As to `COc1cc2c(cc1OC)C(Nc1ccc(S(N)(=O)=O)cc1)=NC(C)(C)C2`, the max response, negative = inhibition was 3.38%.
To `CCOc1cc(/C=N/Nc2cc(C)nc3ccc(C)cc23)ccc1O` belongs 3.59%; to `COc1ccc2c(c1)CCCO[C@]21O[C@H](CCO)C[C@H](O)[C@H]1O`, -5.1%; to `O[C@H]1C[C@H](c2ccc(Cl)cc2)N(Cc2cccs2)C[C@@H]1n1cc(C2CC2)nn1`, -1.65%.
To `O=C1C=C(c2ccc(Cl)cc2)C(=O)N1Nc1ccccc1` belongs -22.9%; to `Cc1ccc(N2CCN(S(=O)(=O)c3ccc(F)cc3)CC2)c(C)c1`, -54.7% (active).
Regarding `COCCNCCOCCOc1cccc(OC)c1`, the max response, negative = inhibition was 6.73%.
On to `Cc1nnc(SCC(=O)NNC(=O)c2ccc(Cl)cc2)n1CC1CCCO1` (configuration not stated), for which the max response, negative = inhibition is -18.7%.
`c1ccc2cc(OCCN3CCCC3)ccc2c1`: the max response, negative = inhibition was -61.2% (active).
In the case of `COc1ccc(-c2cc(NC=O)c3ncc(-c4cccc(C(=O)N(C)C)c4)n3c2)c(OC)c1`, the max response, negative = inhibition is -2.96%.
Turning to `COCCCn1cc(CN2CC(N(C)C)CS2(=O)=O)nn1` (configuration not stated), the max response, negative = inhibition is -10.8%.
Take `COc1ccc(Br)c(Cn2c(C)c(C(=O)NCc3cccs3)sc2=O)c1`: the max response, negative = inhibition was -59.3% (active).
Turning to `COc1ccc(-n2nnc3c(=O)n(CC(=O)N4CCC(Cc5ccccc5)CC4)cnc32)cc1`, the max response, negative = inhibition is -29.9%.
